PubChem BioAssay (Tox21)
Results filed as inconclusive are left out. The source made the active and inactive calls. Unless noted, calls follow the shape of the dose curve; as a rule, active = well fitted curve in the direction sought with a large enough effect in the repeat runs; inconclusive = weak or mixed curves; inactive = no such curve, though single readings can be large; an effect the other way counts as inactive or inconclusive.

What was measured:
[1] = qHTS assay to identify aromatase inhibitors - cell viability counter screen (AID 743084); conditions: MCF-7 aro ERE viability, CellTiter-Fluor, 24 h; series mostly up to 70.3 µM;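 also: cells stimulated with testosterone during compound exposure; nearly all actives have a fitted effect of over 55% in size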
[2] = qHTS assay to identify small molecule that activate the aryl hydrocarbon receptor (AhR) signaling pathway - cell viability counter screen (AID 743086); conditions: HepG2-AhR-luc viability, CellTiter-Fluor, 24 h; series mostly up to 70.3 µM;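 also: HepG2 liver cells carrying the AhR DRE luciferase reporter; nearly all actives have a fitted effect of over 45% in size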
Method in brief: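 HepG2-AhR-luc (HG2L7.5c1) cells, 4000/well, were preincubated 5 h at 37C, exposed to compound in qHTS format for 24 hr at 37C, then given CellTiter-Fluor for 30 min; viability was read as fluorescence in the reporter wells.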

[3] = molecular target: Peroxisome proliferator-activated receptor gamma (Homo sapiens) (UniProt P37231); assay: qHTS assay to identify small molecule agonists of the peroxisome proliferator-activated receptor gamma (PPARg) signaling pathway (AID 743094; active = well fitted activation curve with a large enough effect in the signal ratio in the repeat runs, not every such curve was filed as active; the % refers to the signal ratio); conditions: HEK293H PPARg-UAS-bla, beta-lactamase FRET ratio, 17 h; series mostly up to 57 µM
Peroxisome proliferator-activated receptor gamma (Homo sapiens), sequence (P37231 whole entry, looked up): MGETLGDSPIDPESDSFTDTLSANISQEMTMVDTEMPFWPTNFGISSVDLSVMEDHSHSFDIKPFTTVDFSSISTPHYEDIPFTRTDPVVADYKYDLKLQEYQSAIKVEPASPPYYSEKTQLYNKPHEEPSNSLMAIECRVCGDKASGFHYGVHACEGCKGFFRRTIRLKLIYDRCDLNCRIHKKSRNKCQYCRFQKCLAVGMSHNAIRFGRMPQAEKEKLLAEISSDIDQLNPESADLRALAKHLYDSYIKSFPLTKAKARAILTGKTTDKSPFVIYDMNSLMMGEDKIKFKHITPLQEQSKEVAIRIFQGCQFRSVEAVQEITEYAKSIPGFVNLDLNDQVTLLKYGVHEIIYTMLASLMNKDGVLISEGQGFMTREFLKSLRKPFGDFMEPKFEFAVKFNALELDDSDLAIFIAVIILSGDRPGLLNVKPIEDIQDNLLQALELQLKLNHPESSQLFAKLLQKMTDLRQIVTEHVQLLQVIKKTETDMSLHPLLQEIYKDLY
Method in brief: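 Compounds dissolved in DMSO were added to PPARg UAS-bla HEK293H cells for 17 h at 37C, and reporter expression was quantified by fluorescence intensity after 1 h with LiveBLAzer B/G FRET substrate.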

[4] = molecular target: Peroxisome proliferator-activated receptor gamma (Homo sapiens) (UniProt P37231); assay: qHTS assay to identify small molecule antagonists of the peroxisome proliferator-activated receptor gamma (PPARg) signaling pathway (AID 743191; calls by dose curve; also: nearly all actives have a fitted effect of over 30% in size); conditions: HEK293H PPARg-UAS-bla, beta-lactamase ratio, antagonist, 17 h; series mostly up to 62.6 µM
Method in brief: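 GeneBLAzer PPARg UAS-bla HEK293H cells carrying a UAS-driven beta-lactamase reporter were plated at 3000 cells/well, preincubated 5 h at 37C, then given compound for 17 h at 37C; LiveBLAzer B/G FRET substrate was read after 1 h at room temperature.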

[5] = qHTS assay to identify small molecule antagonists of the peroxisome proliferator-activated receptor gamma (PPARg) signaling pathway - cell viability counter screen (AID 743194); conditions: PPARg-bla HEK293H viability, CellTiter-Glo luminescence, 17 h, co-treated with 50 nM rosiglitazone; series mostly up to 62.6 µM; also: nearly all actives have a fitted effect of over 55% in size
Method in brief: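 PPARg-UAS-bla HEK293H cells were plated, rested 5 h at 37 C, then treated with compounds plus rosiglitazone (50 nM final) for 17 h at 37 C; viability was then read by CellTiter-Glo luminescence after 30 min at room temperature.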

[6] = qHTS assay for small molecule agonists of the antioxidant response element (ARE) signaling pathway (AID 743202; active = well fitted activation curve with a large enough effect in the signal ratio in the repeat runs, not every such curve was filed as active; the % refers to the signal ratio); conditions: HepG2 ARE-bla reporter, beta-lactamase FRET, 16 h; series mostly up to 73.3 µM
Method in brief: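 Read-out: LiveBLAzer B/G FRET substrate fluorescence after 2 h at room temperature, following 16 h compound treatment at 37 C of HepG2 cells carrying an ARE-driven beta-lactamase reporter.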

[7] = qHTS assay for small molecule agonists of the antioxidant response element (ARE) signaling pathway - cell viability counter screen (AID 743203; calls by dose curve; also: nearly all actives have a fitted effect of over 55% in size); conditions: ARE-bla HepG2 viability, CellTiter-Glo luminescence, 16 h; series mostly up to 73.3 µM
Method in brief: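 Following 16 hrs of compound treatment at 37C, HepG2 cells with an ARE-controlled beta-lactamase gene were lysed with CellTiter-Glo. Luminescence was read after 30 min at room temperature.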

[8] = qHTS assay for small molecule activators of the heat shock response signaling pathway - cell viability counter screen (AID 743209); conditions: HSE-bla HeLa viability, CellTiter-Glo luminescence, 5 h; series mostly up to 62.6 µM; also: nearly all actives have a fitted effect of over 50% in size
Method in brief: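 Readout: CellTiter-Glo luminescence, 30 min at room temperature. System: HSE-bla HeLa cells, 1500/well, plated overnight. Treatment: compounds in DMSO, 5 h at 37 C.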

[9] = qHTS assay for small molecule activators of the heat shock response signaling pathway (AID 743210; active = well fitted activation curve with a large enough effect in the signal ratio in the repeat runs, with a control signal flat, not every such curve was filed as active; the % refers to the signal ratio); conditions: HeLa HSE-bla reporter, beta-lactamase ratio, 5 h; series mostly up to 62.6 µM
Method in brief: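 HSE-bla HeLa cells (beta-lactamase reporter under heat shock response elements) were exposed to compounds for 5 h at 37 C, then loaded with LiveBLAzer B/G FRET substrate for 2.5 h at room temperature before fluorescence reading.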

[10] = qHTS assay to identify small molecule agonists of the peroxisome proliferator-activated receptor delta (PPARd) signaling pathway - cell viability counter screen (AID 743211); conditions: PPARd-bla HEK293H viability, CellTiter-Glo luminescence, 17 h; series mostly up to 62.6 µM; also: nearly all actives have a fitted effect of over 55% in size
Method in brief: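 PPARd-bla HEK293H cells (3000/well) were pre-incubated 5 h at 37 C, then exposed to compound for 17 h at 37 C. After 2 h with LiveBLAzer substrate, CellTiter-Glo was added to the same wells; luminescence read after 30 min at room temperature.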

[11] = molecular target: Peroxisome proliferator-activated receptor delta (Homo sapiens) (UniProt Q03181); assay: qHTS assay to identify small molecule agonists of the peroxisome proliferator-activated receptor delta (PPARd) signaling pathway (AID 743212; calls by dose curve); conditions: HEK293H PPARd-UAS-bla, beta-lactamase FRET ratio, 17 h; series mostly up to 62.6 µM
Peroxisome proliferator-activated receptor delta (Homo sapiens), sequence (Q03181 whole entry, looked up): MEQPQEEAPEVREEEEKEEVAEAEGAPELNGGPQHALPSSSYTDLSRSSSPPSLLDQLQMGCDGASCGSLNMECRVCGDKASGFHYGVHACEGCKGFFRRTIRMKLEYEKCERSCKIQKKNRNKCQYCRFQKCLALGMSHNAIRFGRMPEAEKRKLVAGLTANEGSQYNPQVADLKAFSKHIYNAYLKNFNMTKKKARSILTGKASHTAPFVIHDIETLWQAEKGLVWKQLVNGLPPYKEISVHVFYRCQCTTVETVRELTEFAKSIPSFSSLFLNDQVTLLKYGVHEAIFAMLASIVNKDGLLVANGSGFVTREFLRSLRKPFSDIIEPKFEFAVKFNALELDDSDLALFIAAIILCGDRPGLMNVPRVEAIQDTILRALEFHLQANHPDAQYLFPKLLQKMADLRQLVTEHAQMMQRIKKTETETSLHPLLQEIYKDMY
Method in brief: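 GeneBLAzer PPARd UAS-bla HEK293H cells (beta-lactamase reporter under UAS control), plated and rested 5 h at 37 C, then exposed to compounds in DMSO at 37 C; LiveBLAzer B/G FRET substrate added, 2 h room temperature, fluorescence read.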

[12] = qHTS assay to identify small molecule antagonists of the peroxisome proliferator-activated receptor delta (PPARd) signaling pathway - cell viability counter screen (AID 743213); conditions: PPARd-bla HEK293H viability, CellTiter-Glo luminescence, 17 h; series mostly up to 62 µM; also: nearly all actives have a fitted effect of over 50% in size
Method in brief: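 HEK293H cells with the PPARd UAS-bla reporter, co-treated 17 h at 37 C with compounds and L165041 (300 nM final), were lysed with CellTiter-Glo. Luminescence indicated viable cell content.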

[13] = molecular target: Peroxisome proliferator-activated receptor delta (Homo sapiens) (UniProt Q03181); assay: qHTS assay to identify small molecule antagonists of the peroxisome proliferator-activated receptor delta (PPARd) signaling pathway (AID 743215; active = well fitted inhibition curve with a large enough effect in the signal ratio in the repeat runs, not every such curve was filed as active; the % refers to the signal ratio;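 also: cells stimulated with agonist L165041 at 300 nM final during compound exposure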); conditions: HEK293H PPARd-UAS-bla, beta-lactamase FRET ratio, antagonist, 17 h; series mostly up to 62 µM
Method in brief: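 HEK293H UAS-bla, PPARd; agonist L165041 300 nM final with cpd in DMSO; 37 C 17 h; FRET substrate, RT 2 h; fluorescence intensity.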

[14] = molecular target: Bile acid receptor (Homo sapiens) (UniProt Q96RI1); assay: qHTS assay to identify small molecule antagonists of the farnesoid-X-receptor (FXR) signaling pathway (AID 743217; active = well fitted inhibition curve with a large enough effect in the signal ratio in the repeat runs, not every such curve was filed as active; the % refers to the signal ratio); conditions: HEK293T FXR-UAS-bla, beta-lactamase ratio, CDCA-stimulated, 16 h; series mostly up to 62.6 µM
Bile acid receptor (Homo sapiens), sequence (Q96RI1 whole entry, looked up): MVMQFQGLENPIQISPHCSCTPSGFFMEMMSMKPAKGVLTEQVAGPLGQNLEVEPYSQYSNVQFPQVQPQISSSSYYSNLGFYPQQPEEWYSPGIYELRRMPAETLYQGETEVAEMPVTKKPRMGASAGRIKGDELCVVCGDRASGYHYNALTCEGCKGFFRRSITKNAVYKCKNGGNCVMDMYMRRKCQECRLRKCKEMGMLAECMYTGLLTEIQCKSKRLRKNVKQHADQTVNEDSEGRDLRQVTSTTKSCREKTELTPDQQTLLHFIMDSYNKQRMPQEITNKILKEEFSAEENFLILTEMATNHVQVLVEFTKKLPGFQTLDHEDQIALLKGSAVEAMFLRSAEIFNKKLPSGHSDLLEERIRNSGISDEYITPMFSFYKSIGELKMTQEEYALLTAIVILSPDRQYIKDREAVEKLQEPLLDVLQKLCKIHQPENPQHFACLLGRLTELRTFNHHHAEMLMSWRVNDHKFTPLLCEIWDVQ
Method in brief: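 GeneBLAzer FXR-UAS-bla HEK 293T, CDCA-stimulated (50 uM final). Compound treatment 16 h, 37 °C. Detection: beta-lactamase cleavage of B/G FRET substrate, fluorescence.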

[15] = qHTS assay to identify small molecule agonists of the farnesoid-X-receptor (FXR) signaling pathway - cell viability counter screen (AID 743218); conditions: FXR-bla HEK293T viability, CellTiter-Glo luminescence, 16 h; series mostly up to 62.6 µM; also: nearly all actives have a fitted effect of over 45% in size
Method in brief: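 Parallel cytotoxicity test: compound-treated (16 h, 37 C) HEK 293T FXR-bla reporter cells were lysed with CellTiter-Glo and luminescence recorded.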

[16] = molecular target: Bile acid receptor (Homo sapiens) (UniProt Q96RI1); assay: qHTS assay to identify small molecule agonists of the farnesoid-X-receptor (FXR) signaling pathway (AID 743220; active = well fitted activation curve with a large enough effect in the signal ratio in the repeat runs, not every such curve was filed as active; the % refers to the signal ratio); conditions: HEK293T FXR-UAS-bla, beta-lactamase FRET ratio, 16 h; series mostly up to 62.6 µM
Method in brief: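 Beta-lactamase reporter under UAS control in GeneBLAzer FXR HEK 293T cells (5000/well) measured with LiveBLAzer FRET substrate after 2 h at room temperature. Compound exposure lasted 16 h at 37C.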

[17] = qHTS assay to identify small molecule antagonists of the farnesoid-X-receptor (FXR) signaling pathway - cell viability counter screen (AID 743221; active = well fitted cell-killing curve with a large enough effect in the repeat runs, not every such curve was filed as active; also: nearly all actives have a fitted effect of over 50% in size); conditions: FXR-bla HEK293T viability, CellTiter-Glo luminescence, 16 h; series mostly up to 62.6 µM
Method in brief: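 GeneBLAzer FXR-UAS-bla HEK 293T cells, compound plus chenodeoxycholic acid (50 uM final), 16 h at 37 C. CellTiter-Glo added to the same wells after the beta-lactamase read; luminescence read after 30 min at room temperature as viability.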

[18] = molecular target: Vitamin D3 receptor (Homo sapiens) (UniProt P11473); assay: qHTS assay to identify small molecule agonists of the vitamin D receptor (VDR) signaling pathway (AID 743222; calls by dose curve); conditions: HEK293T VDR-UAS-bla, beta-lactamase FRET ratio, 16 h; series mostly up to 63.5 µM
Vitamin D3 receptor (Homo sapiens), sequence (P11473 whole entry, looked up): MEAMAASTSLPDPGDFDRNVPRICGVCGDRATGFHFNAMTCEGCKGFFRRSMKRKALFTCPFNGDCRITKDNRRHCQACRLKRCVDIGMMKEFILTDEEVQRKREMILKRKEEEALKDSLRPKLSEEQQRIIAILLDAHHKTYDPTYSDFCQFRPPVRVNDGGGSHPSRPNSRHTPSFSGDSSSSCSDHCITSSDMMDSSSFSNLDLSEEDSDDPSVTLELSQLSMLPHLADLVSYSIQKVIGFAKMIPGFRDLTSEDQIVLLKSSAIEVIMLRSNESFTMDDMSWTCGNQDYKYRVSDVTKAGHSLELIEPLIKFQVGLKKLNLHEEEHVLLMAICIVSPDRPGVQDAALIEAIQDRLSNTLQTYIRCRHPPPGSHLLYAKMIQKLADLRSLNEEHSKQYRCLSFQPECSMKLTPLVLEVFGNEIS
Method in brief: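 In VDR-bla cells, compound-induced beta-lactamase expression is quantified by FRET substrate fluorescence. Treatment lasts 16 h at 37C; substrate develops 2 h at room temperature.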

[19] = molecular target: Vitamin D3 receptor (Homo sapiens) (UniProt P11473); assay: qHTS assay to identify small molecule antagonists of the vitamin D receptor (VDR) signaling pathway (AID 743223; active = well fitted inhibition curve with a large enough effect in the signal ratio in the repeat runs, not every such curve was filed as active; the % refers to the signal ratio); conditions: VDR-UAS-bla HEK293T, beta-lactamase FRET ratio, 16 h; series mostly up to 61 µM
Method in brief: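 VDR-bla cells were treated with compound plus 3 nM final 1alpha,25-dihydroxyvitamin D3 for 16 h at 37C. Beta-lactamase reporter read by B/G FRET substrate fluorescence after 2 h at room temperature. qHTS format.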

[20] = molecular target: Aryl hydrocarbon receptor (Homo sapiens) (UniProt P35869); assay: qHTS assay to identify small molecule that activate the aryl hydrocarbon receptor (AhR) signaling pathway (AID 743085); conditions: HepG2 AhR-luc (HG2L7.5c1), luciferase, 24 h; series mostly up to 70.3 µM; also: nearly all actives have a fitted effect of over 15% in size; also: potency is read from the fitted curve at half-maximal effect;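 as to activation: HG2L7.5c1 human HepG2 liver cells with stably integrated DRE-driven firefly reporter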
Aryl hydrocarbon receptor (Homo sapiens), sequence (P35869 whole entry, looked up): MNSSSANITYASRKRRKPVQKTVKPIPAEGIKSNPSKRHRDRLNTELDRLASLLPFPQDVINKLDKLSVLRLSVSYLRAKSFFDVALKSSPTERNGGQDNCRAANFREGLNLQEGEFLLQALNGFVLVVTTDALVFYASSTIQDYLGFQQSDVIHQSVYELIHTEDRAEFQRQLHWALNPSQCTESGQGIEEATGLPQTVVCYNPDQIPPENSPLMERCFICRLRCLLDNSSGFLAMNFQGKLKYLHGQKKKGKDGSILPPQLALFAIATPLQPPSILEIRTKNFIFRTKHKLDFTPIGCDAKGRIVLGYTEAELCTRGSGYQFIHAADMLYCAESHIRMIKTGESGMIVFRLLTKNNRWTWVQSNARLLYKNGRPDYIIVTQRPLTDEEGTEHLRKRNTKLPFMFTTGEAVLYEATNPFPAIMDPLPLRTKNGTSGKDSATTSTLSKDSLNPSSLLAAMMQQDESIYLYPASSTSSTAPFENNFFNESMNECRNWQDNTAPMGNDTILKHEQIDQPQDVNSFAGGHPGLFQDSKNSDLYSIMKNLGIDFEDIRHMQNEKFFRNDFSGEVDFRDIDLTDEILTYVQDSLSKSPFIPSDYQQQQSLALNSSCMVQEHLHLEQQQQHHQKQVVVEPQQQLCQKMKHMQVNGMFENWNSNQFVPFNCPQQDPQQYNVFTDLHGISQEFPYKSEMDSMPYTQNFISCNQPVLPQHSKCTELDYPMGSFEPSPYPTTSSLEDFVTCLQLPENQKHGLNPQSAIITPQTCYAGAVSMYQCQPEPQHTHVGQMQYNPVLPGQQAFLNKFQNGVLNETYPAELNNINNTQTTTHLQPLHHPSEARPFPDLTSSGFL
Method in brief: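 HepG2 cells stably carrying a 20-DRE firefly luciferase reporter (HG2L7.5c1) treated with compound for 24 hr at 37C. Luciferase read by ONE-Glo luminescence, with CellTiter-Fluor viability read first.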

Measured: Potency

C[C@H]1[C@@H](c2ccccc2)NC(=O)N1C
not listed: [20]
inactive: all other assays above

Cc1ncc([N+](=O)[O-])n1CC(C)O (stereo not drawn)
not listed: [14] | [16] | [17] | [20]
inactive: all other assays above

Cn1c(=O)c2c(ncn2CCO)n(C)c1=O
not listed: [3] | [4] | [14] | [16]
inactive: all other assays above

C[C@@H](O)C(=O)O
not listed: [3] | [4] | [13] | [15] | [17] | [19]
inactive: all other assays above

CCO[Si](CC)(OCC)OCC
not listed: [3] | [4] | [9] | [14] | [15] | [16] | [17] | [19]
inactive: all other assays above

Cc1cc(-c2ccccc2)nnc1NCCN1CCOCC1
not listed: [12] | [13] | [14] | [16] | [20]
inactive: all other assays above

C=C(C)[C@@H]1CC=C(C)C(=O)C1
not listed: [4] | [5] | [11] | [13] | [14] | [16]
inactive: all other assays above

c1ccc(B(c2ccccc2)c2ccccc2)cc1
active: [20] 30.6 µM
not listed: [4] | [5] | [6] | [9] | [12] | [13] | [17]
inactive: all other assays above

CC(C)Cn1cnc2c1c(=O)n(C)c(=O)n2C
not listed: [15] | [17] | [20]
inactive: all other assays above

CC1OCCC1=O (stereo not drawn)
inactive: [1] | [20] | [2] | [5] | [6] | [7] | [8] | [9] | [10] | [12] | [15]

CCO
not listed: [4] | [5] | [12] | [13]
inactive: all other assays above

COc1cc2c(cc1OC)C(=O)C(CC1CCN(Cc3ccccc3)CC1)C2 (stereo not drawn)
not listed: [4] | [6] | [14] | [15] | [18] | [19] | [20]
inactive: all other assays above

CSc1cnccn1
not listed: [6] | [20]
inactive: all other assays above

O=C(NCN1CCOCC1)c1cnccn1
not listed: [9] | [14] | [16] | [19] | [20]
inactive: all other assays above

CCOCCOCC
not listed: [4] | [19] | [20]
inactive: all other assays above

CC(=O)O[C@H]1C[C@@H]2CC[C@@]1(C)C2(C)C
not listed: [11] | [13] | [15] | [19] | [20]
inactive: all other assays above

O=C1OCCO1
not listed: [5] | [6] | [12] | [15] | [19] | [20]
inactive: all other assays above

CC(C)C1OCCN1CCOC(=O)NCCCCCCNC(=O)OCCN1CCOC1C(C)C (stereo not drawn)
not listed: [5] | [14] | [15] | [16] | [18] | [19] | [20]
inactive: all other assays above
